Inconclusive results are not listed. Active and inactive are the calls of the source. The call rests on the fitted dose curve; in most records, active means well fitted inhibition curve with a large enough effect; inconclusive means small, poorly fitted or top-dose-only effect; inactive means no such curve, though single readings can be large or run the other way.
biological target: Retinaldehyde dehydrogenase 3 (Homo sapiens) (UniProt P47895); assay: qHTS for Inhibitors of the Aldehyde Dehydrogenase Family (ALDH1A3) Confirmatory screens (AID 2061311); conditions: ALDH inhibition qHTS; series mostly up to 46 µM; activity change, negative = inhibition: at the top concentration; further: potency means the concentration at half of the fitted maximal effect; nearly all actives have a fitted effect of over 60% in size

| Compound | Potency |
| --- | --- |
| Cc1ccnc(NCc2ccc(O)c3ncccc23)c1 | 7.12 µM (active) |
| CCc1noc(-c2cccn3c(CNC(=O)COc4ccc(F)cc4)nnc23)n1 | 7.08 µM (active) |
| CC(=O)Nc1sc2c(c1-c1cc3ccccc3o1)CCNC2 | 11.3 µM (active) |

biological target: Retinal dehydrogenase 2 (Homo sapiens) (UniProt O94788); assay: qHTS for Inhibitors of the Aldehyde Dehydrogenase Family (ALDH1A2) Confirmation screens (AID 2061314); conditions: ALDH1A2 enzyme inhibition qHTS confirmation; series mostly up to 45.9 µM; activity, negative = inhibition: at the top concentration; further: nearly all actives have a fitted effect of over 65% in size; on activity, negative = inhibition: on the % scale 0 is the no-effect control and ±100 the full control effect

| Compound | activity, negative = inhibition | outcome |
| --- | --- | --- |
| COc1ccc(S(=O)(=O)NCc2nc3nc(C)cc(C)n3n2)cc1OC | -6.11% (inactive) |  |
| O=c1c2nc(OCc3ccc(F)cc3)ccc2ncn1C1CC1 | -21.7% (inactive) |  |
| COc1ccc(NS(=O)(=O)c2ccc3[nH]c(=O)ccc3c2)cc1OC |  | inactive |
| CC[C@H]1CN(C(=O)Nc2cccc(C(F)(F)F)c2)CC[C@H]1CC(=O)N(C)CCC#N | -9.54% (inactive) |  |
| CC(C)NS(=O)(=O)c1ccc(OCC(=O)N2CCN(c3cccc(Cl)c3)CC2)cc1 | -40% (inactive) |  |
| COc1ccc(-c2nc(C(=O)Nc3ccc(C(C)=O)cc3)nn2-c2cccc(Cl)c2)cc1 | -13.7% (inactive) |  |
| COc1ccc(NC(=O)c2ccco2)cc1NC(=O)c1ccccc1[N+](=O)[O-] | -13.4% (inactive) |  |
| O=C(Nc1ccc(O)cc1)c1cccc(S(=O)(=O)N2CCOCC2)c1 | -3.2% (inactive) |  |
| CCN(CC)CCNC(=O)CN1C(=O)COc2ccc(S(=O)(=O)N3CCOCC3)cc21 |  | inactive |
| CCOc1ccc(S(=O)(=O)N2CCN(c3ccccc3)CC2)cc1C(N)=O | -7.12% (inactive) |  |
| O=C(NCC(=O)N1CCOCC1)c1ccc(-c2cccc(C(F)(F)F)c2)cc1 | -28% (inactive) |  |
| COc1ccc(OC)c(S(=O)(=O)Nc2ccc3[nH]c(=O)[nH]c3c2)c1 | -6.5% (inactive) |  |
| O=S(=O)(NCCn1cc(-c2cncnc2)nn1)c1ccc(Cl)cc1 |  | inactive; activator |
| COc1ccc(-c2ccc(C(=O)Nc3cccc(C(F)(F)F)c3)cc2)nn1 | -12.4% (inactive) |  |
| CCCCOc1cccc(C(=O)Nc2cc(NC(=O)c3ccco3)ccc2OC)c1 | -17.3% (inactive) |  |
| COc1ccc(S(=O)(=O)N2CCC(N(C(=O)C3CC3)C3CCOCC3)CC2)cc1 | -2.07% (inactive) |  |
| Cc1ccc2cccc(NC(=O)COc3ccccc3[N+](=O)[O-])c2n1 | -3.56% (inactive) |  |
| COc1ccc(OC)c(N(CC(=O)NCc2ccccc2)S(=O)(=O)c2ccccc2)c1 | -16.7% (inactive) |  |

| Compound | activity, negative = inhibition | outcome |
| --- | --- | --- |
| Cc1nn(-c2ccc3nnc(C)n3n2)c(C)c1CCC(=O)Nc1ccc(OC(F)(F)F)cc1 |  | inactive |
| Cc1cccc(-c2nc3c(cnn3-c3ccccc3)c(=O)n2-c2ccc(Br)cc2)c1 | -14.4% (inactive) |  |
| COC(=O)c1ccccc1NC(=O)CCCS(=O)(=O)c1nc(-c2ccccc2OC)cc(C(F)(F)F)n1 | -38.2% (inactive) |  |
| COCCNC(=O)CCSc1nc(-c2ccc(OC)cc2)cc(C(F)(F)F)n1 | -22.7% (inactive) |  |
| Cc1nc2c(c(C)c1CCC(=O)Nc1ccc(F)cc1)c(=O)n(C)c(=O)n2C |  | inactive |
| COc1ccc(NC(=O)c2cc(S(=O)(=O)N3CCOCC3)ccc2OC)cc1 | -27.1% (inactive) |  |
| COCC1CN(Cc2ccc(C(F)(F)F)cc2)CC12CCNCC2 (stereo unspecified) | -16.7% (inactive) |  |
| O=C(NCC(=O)N1CCOCC1)c1ccc(-c2cnc3ccccc3c2)cc1 | -4.18% (inactive) |  |
| Cc1ccc(S(=O)(=O)NC[C@H]2O[C@@H](CC(=O)NCCN3CCOCC3)[C@H](O)[C@@H]2O)cc1 | -15% (inactive) |  |
| CCc1ccc(C(=O)c2cnc3ccc(C)cc3c2S(=O)(=O)c2ccc(OC)cc2)cc1 | -15.4% (inactive) |  |
| O=C(COc1ccccc1-c1nc(-c2ccccc2)no1)Nc1cccc([N+](=O)[O-])c1 | -19.6% (inactive) |  |
| Cc1cccn2c(=O)c3cc(C#N)c(=O)n(-c4nnc(SCc5ccc(Cl)cc5)s4)c3nc12 | -6.41% (inactive) |  |
| CN(Cc1ccccc1C(F)(F)F)C(=O)c1ccc(Cl)nc1 |  | inactive |
| CC(C)OCCCNC(=O)CN1C(=O)COc2ccc(S(=O)(=O)N3CCOCC3)cc21 | -15% (inactive) |  |
| CCOc1ccc(CNC(=O)C2CCCCN2S(=O)(=O)c2ccc(F)cc2)cc1OC (stereo unspecified) | -15.4% (inactive) |  |
| CCc1c(-c2ccccc2)nc2ccccc2c1C(=O)NC(C)c1ccccc1 (stereo unspecified) | -15.2% (inactive) |  |
| O=C(O)C1(Oc2ccc(Cl)cc2)CCN(c2cnccn2)CC1 | 2.05% (inactive) |  |

biological target: Aldehyde dehydrogenase 1A1 (Homo sapiens) (UniProt P00352); assay: qHTS for Inhibitors of the Aldehyde Dehydrogenase Family (ALDH1A1) Confirmatory screens (AID 2061316); conditions: ALDH inhibition qHTS; series mostly up to 47.3 µM; activity change, negative = inhibition: at the top concentration; further: nearly all actives have a fitted effect of over 65% in size; further: potency means the concentration at half of the fitted maximal effect; on activity change, negative = inhibition: on the % scale 0 is the no-effect control and ±100 the full control effect

| Compound | Potency | activity change, negative = inhibition |
| --- | --- | --- |
| Cc1ccnc(NCc2ccc(O)c3ncccc23)c1 | 8.96 µM (active) |  |
| CCc1noc(-c2cccn3c(CNC(=O)COc4ccc(F)cc4)nnc23)n1 |  | -18% (inactive) |
| CC(=O)Nc1sc2c(c1-c1cc3ccccc3o1)CCNC2 | 8.96 µM (active) |  |
